Experimental data: PubChem BioAssay AID1159580 (chemical genetic matrix, 2015)
Several values for one entry are separate records, joined by “and”; a condition that tells them apart may be missing. Identical values can stand only once. Among all 5,500 compounds or so, about 2,000 (36%) were called active. Not shown: some 18% with an inconclusive outcome. Cut-off read from the data, not from the text of the source: active = normalized growth mostly below about 0.91 (no sharp cut-off); inconclusive = no clear call, values can overlap the other calls; inactive = mostly above about 0.92. The list shows a part of the results.

Assay: chemical genetic growth profiling, strain panel (AID 1159580);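 note: tested at 20 µM; growth read once vehicle control cultures reached saturation at 30 °C; 1 = growth at the plate median or of vehicle wells; lower values mean less growth of the strain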
Settings: S. cerevisiae deletion strains, growth OD

Measured: normalized growth

c1ccc2c(c1)[nH]c1cnccc12
inactive: locus YAL021C, strain ccr4, stronger effect = lower value 1.01 | locus YAL026C, strain drs2, stronger effect = lower value 1.01 | locus YAL030W, strain snc1, stronger effect = lower value 0.999 | locus YBL061C, strain skt5, stronger effect = lower value 0.991 | locus YBR009C, strain hhf1, stronger effect = lower value 1 | locus YBR021W, strain FUR4, stronger effect = lower value 1.05 | locus YBR023C, strain chs3, stronger effect = lower value 0.993 | locus YBR171W, strain sec66, stronger effect = lower value 0.99 | locus YBR229C, strain ROT2, stronger effect = lower value 1.01 | locus YBR231C, strain swc5, stronger effect = lower value 0.999 | locus YBR279W, strain paf1, stronger effect = lower value 1 | locus YCL011C, strain gbp2, stronger effect = lower value 0.998 | locus YCL016C, strain dcc1, stronger effect = lower value 0.999 | locus YCL029C, strain bik1, stronger effect = lower value 0.975 | locus YCL061C, strain MRC1, stronger effect = lower value 0.997 | locus YCL069W, strain vba3, stronger effect = lower value 1 | locus YCR088W, strain abp1, stronger effect = lower value 1 | locus YDL005C, strain med2, stronger effect = lower value 0.989 | locus YDL035C, strain GPR1, stronger effect = lower value 0.991 | locus YDL040C, strain nat1, stronger effect = lower value 0.995 | locus YDL074C, strain BRE1, stronger effect = lower value 0.977 | locus YDL101C, strain DUN1, stronger effect = lower value 0.986 | locus YDL134C, strain PPH21, stronger effect = lower value 1.08 | locus YDL185W, strain tfp1, stronger effect = lower value 0.954 | locus YDL192W, strain arf1, stronger effect = lower value 0.979 | locus YDR001C, strain nth1, stronger effect = lower value 1 | locus YDR069C, strain doa4, stronger effect = lower value 0.977 | locus YDR101C, strain arx1, stronger effect = lower value 0.961 | locus YDR137W, strain rgp1, stronger effect = lower value 0.958 | locus YDR159W, strain sac3, stronger effect = lower value 1.01 | locus YDR162C, strain NBP2, stronger effect = lower value 1.01 | locus YDR195W, strain ref2 0.995 | locus YDR297W, strain sur2, stronger effect = lower value 0.999 | locus YDR318W, strain mcm21, stronger effect = lower value 1.01 | locus YDR334W, strain swr1, stronger effect = lower value 0.998 | locus YDR335W, strain msn5, stronger effect = lower value 0.999 | locus YDR388W, stronger effect = lower value 0.996 | locus YDR392W, strain spt3, stronger effect = lower value 0.967 | locus YDR502C, strain sam2, stronger effect = lower value 0.994 | locus YEL003W, strain gim4, stronger effect = lower value 1 | locus YEL037C, strain rad23, stronger effect = lower value 1.03 | locus YEL061C, strain CIN8 (second series), stronger effect = lower value 1.01 | locus YEL061C, strain CIN8, stronger effect = lower value 0.99 | locus YER015W, strain faa2, stronger effect = lower value 0.982 | locus YER016W, strain bim1, stronger effect = lower value 0.992 | locus YER110C, stronger effect = lower value 0.964 | locus YER111C, strain swi4, stronger effect = lower value 0.984 | locus YER155C, strain BEM2 (second series), stronger effect = lower value 0.965 | locus YER155C, strain BEM2, stronger effect = lower value 1 | locus YER167W, strain BCK2, stronger effect = lower value 1.02 | locus YFR010W, strain ubp6, stronger effect = lower value 1 | locus YGL078C, strain dbp3, stronger effect = lower value 0.981 | locus YGL086W, strain mad1, stronger effect = lower value 0.948 | locus YGL167C, strain pmr1, stronger effect = lower value 0.998 | locus YGL173C, strain kem1, stronger effect = lower value 0.997 | locus YGL227W, strain vid30, stronger effect = lower value 0.999 | locus YGL240W, strain doc1, stronger effect = lower value 0.991 | locus YGL248W, strain PDE1, stronger effect = lower value 1.01 | locus YGL253W, strain hxk2, stronger effect = lower value 1.01 | locus YGR135W, strain pre9, stronger effect = lower value 1 | locus YGR229C, strain SMI1, stronger effect = lower value 1.02 | locus YGR252W, strain gcn5, stronger effect = lower value 1.19 | locus YHR013C, strain ard1, stronger effect = lower value 1.02 | locus YHR027C, strain rpn1, stronger effect = lower value 0.993 | locus YHR030C, strain SLT2, stronger effect = lower value 1 and 1.03 | locus YHR079C, strain IRE1 (second series), stronger effect = lower value 0.984 | locus YHR079C, strain IRE1, stronger effect = lower value 1.03 | locus YHR094C, strain hxt1, stronger effect = lower value 0.994 | locus YHR129C, strain ARP1, stronger effect = lower value 1 | locus YHR142W, strain chs7, stronger effect = lower value 1.01 | locus YHR200W, strain rpn10, stronger effect = lower value 0.98 | locus YIL066C, strain RNR3, stronger effect = lower value 1.01 | locus YIL073C, strain SPO22, stronger effect = lower value 0.995 | locus YIL125W, strain kgd1, stronger effect = lower value 0.992 | locus YIR030C, strain dcg1, stronger effect = lower value 0.991 | locus YJL092W, strain hpr5, stronger effect = lower value 0.995 | locus YJL095W, strain BCK1 (second series), stronger effect = lower value 0.999 | locus YJL095W, strain BCK1, stronger effect = lower value 1 and 1.01 | locus YJL115W, strain asf1, stronger effect = lower value 0.996 | locus YJL129C, strain trk1, stronger effect = lower value 1.01 | locus YJL134W, strain LCB3, stronger effect = lower value 1 | locus YJL154C, strain vps35, stronger effect = lower value 1 | locus YJL164C, strain tpk1, stronger effect = lower value 1.01 | locus YJL166W, strain qcr8, stronger effect = lower value 1 | locus YJL168C, strain set2, stronger effect = lower value 0.979 | locus YJL187C, strain SWE1 (second series), stronger effect = lower value 0.986 | locus YJL187C, strain SWE1, stronger effect = lower value 0.995 | locus YJR043C, strain POL32, stronger effect = lower value 1.04
